This is part of a sample that, as a whole, favours compounds with a hit. Of some 83,000 tested, about 20% had one in any assay.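 In brief: 96-well plates, 48 h treatment, single concentration, percent growth endpoint.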 Values without a mark were called inactive. Active and inactive are the calls of the source. How the source made its calls: active means growth percent below 10; inactive means the rest.

Among the test systems are SR leukemia; RPMI-8226 leukemia; OVCAR-8 ovarian; OVCAR-5 ovarian; OVCAR-4 ovarian; SK-OV-3 ovarian; IGROV1 ovarian; OVCAR-3 ovarian; HS 578T breast; NCI/ADR-RES ovarian.
Assay in all cases: NCI-60 one-dose screen, 48 h (100 = growth as untreated, 0 = no growth, -100 = all killed)
Conditions in all cases: 10 µM unless noted

For the compound `CC(=O)OC[C@]12CC[C@@H](C(=O)CBr)[C@@H]1[C@H]1CC[C@@H]3[C@@]4(C)CC[C@H](OC(C)=O)C(C)(C)[C@@H]4CC[C@@]3(C)[C@]1(C)CC2`, the growth was 4.82% (active) with SR leukemia; 91.4% in the assay on RPMI-8226 leukemia; 81.9% in the assay with OVCAR-8 ovarian; 102% in the assay on OVCAR-5 ovarian; 94% in the assay on OVCAR-4 ovarian; 90% in the assay with SK-OV-3 ovarian. For the same compound, the growth is -1.69% (active) in the assay with IGROV1 ovarian, 101% in the assay on OVCAR-3 ovarian, 101% in the assay with HS 578T breast and 110% with NCI/ADR-RES ovarian.

In the case of `COc1cc2c(=O)n(CCN(C)C)c3c4cc5c(cc4ccc3c2cc1OC)OCO5`, the growth is 2.29% (active) with SR leukemia; -27.7% (active) in the assay with RPMI-8226 leukemia; 11.4% in the assay on OVCAR-8 ovarian; -17.5% (active) with OVCAR-5 ovarian; 5.11% (active) in the assay on OVCAR-4 ovarian; -5.08% (active) with SK-OV-3 ovarian. Also, the growth was -16% (active) with IGROV1 ovarian, -41.9% (active) in the assay with OVCAR-3 ovarian, 9.24% (active) in the assay on HS 578T breast and 2.87% (active) in the assay on NCI/ADR-RES ovarian.

For `N#CC1=C(/N=C/c2ccccc2)Oc2c(ccc3ccccc23)C1c1ccc([N+](=O)[O-])cc1` (centres undefined), the growth with SR leukemia was 81%; in the assay with RPMI-8226 leukemia, 92%; in the assay with OVCAR-8 ovarian, 95%; with OVCAR-5 ovarian, 101%; in the assay on OVCAR-4 ovarian, 88.2%; in the assay on SK-OV-3 ovarian it was 86.9%. The growth in the assay on IGROV1 ovarian is 56.6%; in the assay with OVCAR-3 ovarian, 86.4%; in the assay with HS 578T breast, 91.6%; in the assay with NCI/ADR-RES ovarian, 95.6%.

Turning to `O=C(C1CCC1)N1N=C(c2ccc(-n3ccc(C(F)(F)F)n3)cc2)CC1c1ccc[nH]1` (centres undefined), the growth in the assay on SR leukemia is 81.9%; in the assay with RPMI-8226 leukemia, 63.2%; with OVCAR-8 ovarian it was 95.4%; in the assay with OVCAR-5 ovarian, 94.8%; in the assay with OVCAR-4 ovarian it was 112%; with SK-OV-3 ovarian it was 133%. In addition, the growth in the assay with IGROV1 ovarian was 99.6%; in the assay with HS 578T breast, 101%.

Turning to `N#C/C(=C\c1ccc([N+](=O)[O-])s1)c1nc2cc(Br)ccc2s1`, the growth with SR leukemia was -18.3% (active); with RPMI-8226 leukemia it was -43.5% (active); in the assay with OVCAR-8 ovarian, -19.7% (active); with OVCAR-5 ovarian it was 20.5%; with OVCAR-4 ovarian, -11.6% (active); in the assay on SK-OV-3 ovarian, 10.1%. Besides, the results for the growth in the assay with IGROV1 ovarian, with OVCAR-3 ovarian and in the assay with NCI/ADR-RES ovarian were -32.7% (active), -28.6% (active) and -28.5% (active), respectively.

In the case of `CCOC(=O)c1cc(C(=O)c2ccc(OC)cc2)n2ccc(/C=C/c3cc[n+](CC(=O)c4ccc(OC)cc4)cc3)cc12`, the growth is -29.5% (active) in the assay on SR leukemia; 10.4% with RPMI-8226 leukemia; 21.1% with OVCAR-8 ovarian; 87.1% in the assay with OVCAR-5 ovarian; 16.1% with OVCAR-4 ovarian; 109% in the assay with SK-OV-3 ovarian. Further, the growth was 63.1% in the assay on IGROV1 ovarian, 60.9% in the assay with OVCAR-3 ovarian, 105% with HS 578T breast and 98.1% with NCI/ADR-RES ovarian.

In the case of `Cn1ccnc1C(=O)/C=C/c1ccc(CC(=O)Nc2ccc(Cl)cc2)cc1`, the growth is 6.73% (active) in the assay on SR leukemia; -7.76% (active) in the assay on RPMI-8226 leukemia; -27.7% (active) in the assay on OVCAR-8 ovarian; 22.9% in the assay with OVCAR-5 ovarian; 36.9% in the assay on OVCAR-4 ovarian; 58.7% in the assay with SK-OV-3 ovarian. Further, the growth in the assay with IGROV1 ovarian is 13%; with OVCAR-3 ovarian, 4.49% (active); in the assay on HS 578T breast, 8.18% (active); with NCI/ADR-RES ovarian, 10.8%.

`COc1cccc(-c2nc3occn3c2-c2ccnc(NCCNS(=O)(=O)c3cccc4ccccc34)n2)c1`: the growth was 110% with SR leukemia; 102% with RPMI-8226 leukemia; 97.4% in the assay on OVCAR-8 ovarian; 123% in the assay on OVCAR-5 ovarian; 102% in the assay with OVCAR-4 ovarian; 83.5% in the assay with SK-OV-3 ovarian. Moreover, the growth in the assay on IGROV1 ovarian is 89%; in the assay with OVCAR-3 ovarian, 103%; with HS 578T breast it was 105%; with NCI/ADR-RES ovarian, 98.8%.

Turning to `CCCCC[n+]1ccc(SCC(=O)N(C)c2ccc(Oc3ccccc3)cc2)c2ccccc21`, the growth with SR leukemia is 84.5%; in the assay with RPMI-8226 leukemia it was 66.2%; in the assay with OVCAR-8 ovarian, 98.4%; in the assay with OVCAR-5 ovarian it was 105%; in the assay on OVCAR-4 ovarian, 92.6%; in the assay with SK-OV-3 ovarian it was 101%. The growth in the assay on IGROV1 ovarian was 117%; in the assay on OVCAR-3 ovarian, 90.9%; with HS 578T breast it was 109%; in the assay with NCI/ADR-RES ovarian, 104%.

In the case of `CCOC(=O)c1nc2c3ccccc3ccn2c1C(=O)OCC`, the growth in the assay on SR leukemia is 103%; in the assay with RPMI-8226 leukemia, 96.4%; in the assay with OVCAR-8 ovarian, 111%; in the assay with OVCAR-5 ovarian, 98%; with OVCAR-4 ovarian it was 107%; in the assay with SK-OV-3 ovarian it was 109%. The results for the growth in the assay with IGROV1 ovarian, with OVCAR-3 ovarian and in the assay on NCI/ADR-RES ovarian were 96.5%, 106% and 96%, respectively.

Take `CCCCCOc1ccc(/C=N/Nc2cc(C)nc3ccc(Cl)cc23)cc1`: the growth was -21.9% (active) in the assay with SR leukemia; -23.1% (active) in the assay on RPMI-8226 leukemia; -43.1% (active) with OVCAR-8 ovarian; 93.7% in the assay with OVCAR-5 ovarian; -14.1% (active) with OVCAR-4 ovarian; 90.4% with SK-OV-3 ovarian. Also, the growth with IGROV1 ovarian is -76.8% (active); with OVCAR-3 ovarian it was -79.4% (active); with HS 578T breast, 51.3%; with NCI/ADR-RES ovarian it was 53.5%.

In the case of `NS(=O)(=O)c1ccc(CCN2C(=O)C=CC2=O)cc1`, the growth with SR leukemia is 91.6%; in the assay with RPMI-8226 leukemia, 102%; in the assay on OVCAR-8 ovarian it was 104%; in the assay with OVCAR-5 ovarian it was 106%; with OVCAR-4 ovarian, 97.7%; in the assay with SK-OV-3 ovarian it was 110%. The growth with IGROV1 ovarian is 104%; with OVCAR-3 ovarian it was 106%; with HS 578T breast it was 108%; with NCI/ADR-RES ovarian it was 99.6%.

Take `Cc1cc(C)c(S(=O)(=O)Oc2ccccc2[N+](=O)[O-])c(C)c1`: the growth in the assay with SR leukemia is 15.7%; with RPMI-8226 leukemia it was 24.2%; with OVCAR-8 ovarian it was 29.8%; in the assay on OVCAR-5 ovarian it was 43.4%; in the assay on OVCAR-4 ovarian, 42.9%; in the assay with SK-OV-3 ovarian, 41.2%. Also, the growth was 30.2% in the assay with IGROV1 ovarian and -16.4% (active) in the assay with HS 578T breast.

With `CNC(=O)c1cncc(Cn2nc(C)c(NC(=O)c3ccc(COc4ccc(C(F)(F)F)cc4C)cc3)c2C)c1`, the growth in the assay with SR leukemia was 25%; in the assay with RPMI-8226 leukemia, 42.7%; with OVCAR-8 ovarian, 55%; in the assay with OVCAR-5 ovarian, 98.1%; with OVCAR-4 ovarian, 43.5%; with SK-OV-3 ovarian it was 76.7%. For the same compound, the growth is 62.7% in the assay on IGROV1 ovarian, 41% with OVCAR-3 ovarian, 92.7% in the assay on HS 578T breast and 96.4% in the assay with NCI/ADR-RES ovarian.

For the origin of these results see PubChem BioAssay (NCI).
